Screening results (PubChem)
Sa growth 42C = blocks Staphylococcus aureus growth; S. aureus RN4220 growth, OD600, 20 h, 42 °C; stronger effect = lower value; relative growth, % (test concentration not listed); 0.53% of 170,000 active;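 active = relative growth at most 50% at the other temperature and 20+ points below 30 °C, or under 10% at both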
Sa helicase inh = S. aureus DNA helicase inhibition. inhibition, % (no concentration beside the values). AID 485395. purified S. aureus helicase, fluorescence unwinding assay. 0.05% of 120,000 active; in the data active = inhibition above about 25%, passing the limit was not always enough;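 also: 0% = mean of negative control wells and 100% = mean of positive control wells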
* hit, by the source's call; x = no result given. In the library only some 0.52% were active in any assay of this set; here they are far more common.

SMILES	Sa growth 42C	Sa helicase inh
CCCCNC(=S)Nc1ccc(SC(F)F)cc1	0.6*	12.0
O=C(O)Cc1nc2ccccc2s1	-0.3*	-18.0
Cc1ccc(-c2c(CN3CCN(c4cccc(C)c4C)CC3)csc2C)cc1	104.7	x
Cc1nc2c(C(=O)NCCc3ccccc3)c[nH]n2c(=O)c1Cc1ccccc1F	0.7*	x
CCc1c(C)sc2c1CCN(Cc1ccc(C#N)cc1)C2c1ccccc1 (stereo not drawn)	30.3	x
CC(C)(C)c1ccc(-c2nnn(-c3ccccc3)n2)cc1	102.7	-1.0
COc1cccc(-c2cc(C(=O)N3CCN(C(c4ccccc4)c4ccccc4)CC3)[nH]n2)c1	102.5	8.0
FC(F)(F)c1ccc2sc(=S)[nH]c2c1	-0.8*	10.0
CSc1ccc(Cl)c(C(=O)OCC(=O)NCC2CCCCC2)c1	125.6	-18.0
CC1(C)S[C@@H]2[C@H](NC(=O)[C@@H](N)c3ccc(O)cc3)C(=O)N2[C@H]1C(=O)O	-0.4*	x
Cc1ccc(C2=N/C(=C\c3ccco3)C(=O)O2)cc1	123.6	12.0
CC(C)N(Cc1nc(-c2ccccc2)no1)C(=O)c1ccccc1	98.6	10.0
O=C(COC(=O)Cc1coc2ccc3ccccc3c12)Nc1nnc(-c2ccccc2)o1	0.1*	-9.0
CSc1nc2n(n1)C(C(C)C)C(C(=O)Nc1ccc(Cl)cc1)=C(C)N2 (stereo not drawn)	112.0	17.0
COc1ccc(-c2cc3nc(C)c(CCC(=O)N4CCc5ccccc54)c(C)n3n2)c(OC)c1	102.3	7.0
Cc1ccc(CNC(=O)CCc2c(C)nc3c4cccnc4nn3c2C)cc1	85.9	8.0
CN(C)/C=C/C(=O)c1ccccc1	84.3	10.0
O=C(Cn1cnc2ccccc2c1=O)OC1CCCCC1	90.9	2.0
Clc1ccc(OCCn2ccnc2)c(Br)c1	3.1*	9.0
C/C(=N\O)c1cc(-c2ccccc2)no1	-0.7*	x
N#CCOc1nc(OCC#N)nc(OCC#N)n1	27.6*	-9.0
CCCCNC(=O)c1ccc(S(=O)(=O)N(C)C)cc1	106.8	9.0
Cc1[nH]n(C(N)=S)c(=O)c1C(c1cccc(Cl)c1Cl)C(C#N)C#N (stereo not drawn)	60.0	17.0
O=C(Cn1ncc2ccccc21)NCc1cccnc1	94.2	-9.0
CCOC(=O)CNc1cccc(C(=O)O)c1	101.9	2.0
SMILES	Sa growth 42C	Sa helicase inh
Cc1[nH]c2ccccc2c1C(c1cccs1)N1CCN(c2ccccc2)CC1 (stereo not drawn)	0.0*	19.0
COC(=O)CNC(c1ccccc1)c1cc(Br)ccc1NC(=O)c1ccc(Cl)cc1 (stereo not drawn)	101.3	x
CN(C)C(=O)/C=C/c1ccc2c(c1)OCO2	92.6	-1.0
Nc1ccc(OCc2ccc3ccccc3n2)cc1	91.8	x
Cn1cccc1C1=C(C#N)C(c2ccc(C#N)cc2)C(C#N)=C(N)O1 (stereo not drawn)	76.5	x
Cc1ccc(C(=O)NCCn2nc(C)cc2C)cc1	101.5	7.0
Cc1cccc2nc(-c3ccco3)c(Nc3ccc4c(c3)OCO4)n12	110.7	x
COC(C(=O)NCc1ccc(Cl)cc1Cl)c1ccccc1 (stereo not drawn)	97.1	-15.0
Cc1ccc(NC(=O)c2ccc(CNS(=O)(=O)c3ccc4c(c3)C(C)(C)C(=O)N4C)cc2)cc1C	126.8	x
CCOC(=O)C(C)Oc1ccc2c3c(c(=O)oc2c1)CCC3 (stereo not drawn)	x	26.0
Fc1ccc(Nc2nc(-c3ccncc3)nc3ccccc23)cc1	106.8	8.0
O=C(/C=C/C(=O)c1ccccc1)c1ccccc1	-0.4*	32.0
O=C(O)c1nsc2ccccc12	113.0	12.0
CCc1cc(=O)oc2c(O)c(O)ccc12	102.0	11.0
O=C1CSC(=S)N1c1cccc(C(F)(F)F)c1	x	-2.0
CC(C)(C)N1COc2ccc3c(-c4ccccc4)cc(=O)oc3c2C1	86.2	16.0
CCCc1nnc(NC(=O)c2nc(S(=O)(=O)Cc3ccc(C)cc3)ncc2Cl)s1	4.1*	x
C[n+]1ccc(/C=C/c2ccccc2O)c2ccccc21	43.4	50.0*
O=C1C2SCCN2C(=S)N1c1cccc(C(F)(F)F)c1 (stereo not drawn)	45.8*	x
Cc1ccc(NC(=O)c2nc(S(=O)(=O)Cc3ccc(F)cc3)ncc2Cl)cc1C	101.3	x
COc1ccc(NC(=O)C(c2ccccc2)N(Cc2ccco2)C(=O)Cc2cccs2)cc1 (stereo not drawn)	94.1	-7.0
O=C(NCc1ccccn1)c1cc2c(Cl)ccc3c2n1CCO3	94.8	28.0
CN1C=C/C(=C\c2cc[n+](C)c3ccccc23)c2ccccc21	0.6*	86.0*
Cc1cc(NC(=O)c2ccc(N3C(=O)CCC3=O)cc2)nc2c1c(=O)oc1ccccc12	0.1*	-11.0
CCCN1C(C(=O)c2ccccc2)=C(OC(=O)c2ccc(C)cc2)c2ccccc2S1(=O)=O	97.3	x
Oc1ccc(N=Cc2ccccc2O)cc1	91.7	-4.0
Cc1ccc(-c2nc(I)ccc2O)cc1	9.1*	-5.0
CCn1c2ccccc2c2cc(N=C=S)ccc21	127.5	4.0
Cc1nc2c(C(=O)NCc3ccccc3)c[nH]n2c(=O)c1Cc1ccccc1Cl	0.7*	x
COc1cccc2sc(=NC(=O)COc3ccc(Cl)cc3Cl)n(C)c12	190.2	7.0
